The source holds several records for some structures; these can differ, active in one and inactive in another. The source made the active and inactive calls. The calls were made as follows: active = hit-call score of the fitted dose curve at least 0.9, where 1 is the maximum; inactive = score below 0.9.
Assay: ATG_PPRE_CIS: Attagene CIS-FACTORIAL HepG2 Assay for human Peroxisome Proliferator-activated Response Element (PPRE) (AID 2282958)
Conditions: HepG2 PPRE cis-element reporter, Attagene transcription factor profiling; actives raise or lower the signal
Experimental: ATG_CIS is a cell-based, multiplexed-readout assay that uses HepG2, a human liver cell line, with measurements taken at 24 hours after chemical dosing in a 24-well plate.ATG_PPRE_CIS is one of 52 assay component(s) measured or calculated from the ATG_CIS assay. It is designed to make measurements of mRNA induction, a form of inducible reporter, as detected with fluorescence intensity signals by Reverse transcription polymerase chain reaction (RT-PCR) and Capillary electrophoresis technology.Data from the assay component ATG_PPRE_CIS was analyzed into 1 assay endpoint. This assay endpoint, ATG_PPRE_CIS, was analyzed with bidirectional fitting relative to DMSO as the negative control and baseline of activity. Using a type of inducible reporter, measures of mRNA for gain or loss-of-signal activity can be used to understand the reporter gene at the transcription factor-level as they relate to the gene PPARA and PPARD and PPARG. Furthermore, this assay endpoint can be referred to as a primary readout, because this assay has produced multiple assay endpoints where this one serves a reporter gene function. To generalize the intended target to other relatable targets, this assay endpoint is annotated to the nuclear receptor intended target family, where the subfamily is non-steroidal.
Human liver HepG2 cells are transiently transfected with multiple reporter transcription units (MRTUs) in 6-well plates using FuGene 6 reagent (Roche; 3 ml FuGene/1 mg DNA). The MRTU constructs are regulated by a cis-regulating element (promoter). […] A major difference between the CIS and TRANS system is that in CIS activities of endogenous TFs are measured, whereas the TRANS assay evaluates changes in activities of exogenous, chimeric NR-Gal4 proteins. […] At the end of 24 hour incubation, total RNA was isolated using TriZol reagent (Invitrogen). The isolated RNA is then reverse-transcribed using oligo(dT) primer and Mo-MLV reverse transcriptase (Invitrogen) with DNAse I (Ambion) treatment for 30 min. The one-tenth of the produced cDNA was amplified by PCR using Taq DNA polymerase (Invitrogen) and two reporter sequence-specific primers. The PCR products were fluorescently labeled by primer extension with 6-arboxyfluorescein (6-FAM) 5'-labeled reporter sequence-specific primer (2 min at 95 C, 20 s at 68 C and 10 min at 72 C) and these products were digested with 5U of HpaI (New England Biolabs) for 2h at 37 C. The fragments were purified using Qiaquick PCR columns (Qiagen), analyzed on an ABI 3130xL genetic analyzer (Applied Biosystems) with peak positions identified by using a set of X-rhodamine (ROX)-labeled MapMarker1000 molecular weight standards (BioVentures). The raw capillary electrophoresis data was processed using Attagraph software (Attagene).

| Compound | outcome | AC50 |
| --- | --- | --- |
| CC1(C)CC(=O)CC(C)(C)N1 | inactive | – |
| C1CCCNCC1 | inactive | – |
| CC(C)N1C(=O)c2ccccc2C1=O | inactive | – |
| Cc1ccc(C(C)(C)O)cc1 | inactive | – |
| CCC(C)C1CCCCC1=O (stereo not given) | inactive | – |
| COc1ccc2[nH]cc(CCNC(C)=O)c2c1 | inactive | – |
| C=C1CC[C@H]2O[C@]2(C)CC[C@@H]2[C@@H]1CC2(C)C | inactive | – |
| [O-]/[N+](=N\O)c1ccccc1 | inactive | – |
| Cc1ccccc1S | inactive | – |
| CC(C)COC(=O)c1ccccc1 | inactive | – |
| OC[C@H]1O[C@@H](O[C@H]2[C@H](O)[C@@H](O)[C@H](O)O[C@@H]2CO)[C@H](O)[C@@H](O)[C@H]1O | inactive | – |
| CCC(C)COC(=O)CC(C)C (stereo not given) | inactive | – |
| CCCO[Si](OCCC)(OCCC)OCCC | – | 42.2 µM (active) |
| CNC(=C[N+](=O)[O-])NCCSCc1ccc(CN(C)C)o1 | inactive | – |
| CC(C)(O)C(=O)c1ccc(OCCO)cc1 | inactive | – |
| CCCCCCCCSCc1cc(C)c(O)c(CSCCCCCCCC)c1 | inactive | – |
| CC(C)CCCC(C)(C)O | inactive | – |
| COC(=O)c1cccc(C(=O)OC)c1 | inactive | – |
| C=C(C)C(=O)OCCC(C)OC(=O)C(=C)C (stereo not given) | inactive | – |
| c1ccc2scnc2c1 | inactive | – |

| Compound | outcome | AC50 |
| --- | --- | --- |
| CN(C)C(=O)Nc1ccccc1 | inactive | – |
| CCCCCCCCOS(=O)(=O)O | – | 31.3 µM (active) |
| CC1COC(=O)O1 (stereo not given) | inactive | – |
| C=CC(=O)OCC(CO)(COC(=O)C=C)COC(=O)C=C | – | 117 µM (active) |
| CC12CCC(C1)C(C)(C)C2O (stereo not given) | inactive | – |
| CC(=O)Nc1cc(S(=O)(=O)O)cc2cc(S(=O)(=O)O)c(N=Nc3ccccc3)c(O)c12 | inactive | – |
| C[C@]12CC[C@@H]3c4ccc(O)cc4CC[C@H]3[C@@H]1CC[C@@H]2O | inactive | 27 µM (active) |
| NS(=O)(=O)c1cc(C(=O)O)c(NCc2ccco2)cc1Cl | inactive | – |
| CC/C=C\C#N | inactive | – |
| CC(O)CNCC(C)O (stereo not given) | inactive | – |
| O=C(O)c1cccc(Cl)n1 | inactive | – |
| CCC(C)(C)c1cc(O)c(C(C)(C)CC)cc1O | inactive | – |
| C#C[C@]1(O)CC[C@H]2[C@@H]3CCc4cc(O)ccc4[C@H]3CC[C@@]21C | inactive | – |
| C[C@H](CCC(=O)O)[C@H]1CC[C@H]2[C@@H]3CC[C@@H]4C[C@H](O)CC[C@]4(C)[C@H]3CC[C@]12C | inactive | – |
| COc1ccccc1O | inactive | – |
| CCCCOCC(C)OCC(C)O (stereo not given) | inactive | – |
| CC(C)(O)CCc1ccccc1 | inactive | – |
| CCCCCC1CCC(=O)O1 (stereo not given) | inactive | – |
| CCC(C)(C)C1CCC(=O)CC1 | inactive | – |

Reference: PubChem BioAssay (EPA / NIEHS)
